# In PubChem BioAssay (NCATS):
# Records with an inconclusive call do not appear. A call without a number means that no potency is given here. Activity calls are given as the source filed them. Unless noted, the call rests on the fitted dose curve; in most records, active means well fitted curve in the direction sought with a large enough effect; inconclusive means small, poorly fitted or top-dose-only effect, or another doubt; inactive means no such curve, though single readings can be large; an effect the other way counts as inactive or inconclusive.
# Legend:
# [1] = biological target: Calcium and integrin-binding protein 1 (Homo sapiens) (UniProt Q99828); test: Primary qHTS for Identification of Calcium Integrin Binding Protein 1 (CIB1) Competitor (AID 1508620);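 further: GST tagged CIB1 binding a fluorescein labelled alphaIIb integrin peptide tracer; top concentration of the series differs between compounds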
# Chain of Calcium and integrin-binding protein 1 (Homo sapiens) (Q99828 whole entry, looked up): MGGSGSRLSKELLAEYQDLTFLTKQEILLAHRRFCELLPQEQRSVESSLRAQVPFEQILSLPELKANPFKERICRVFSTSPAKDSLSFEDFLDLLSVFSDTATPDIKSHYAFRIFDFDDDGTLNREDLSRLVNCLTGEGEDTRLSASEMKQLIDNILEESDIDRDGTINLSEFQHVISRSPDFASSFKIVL
# In short: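 Fluorescence polarization competition: CIB1-GST (1 uM final) preincubated with compound 15 min at room temperature, then FITC-labeled alphaIIb peptide (100 nM final) added for another 15 min. Polarization read at Ex 480/Em 540.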
# [2] = biological target: Cytochrome P450 2D6 (Homo sapiens) (UniProt P10635); test: Cytochrome P450 family 2 subfamily D member 6 (CYP2D6) small molecule antagonists: luciferase biochemical (cell-free) qHTS assay (AID 1645840; active means well fitted curve in the direction sought with a large enough effect in the repeat runs; an effect the other way counts as inactive or inconclusive; further: nearly all actives have a fitted effect of over 55% in size; further: potency means the concentration at half of the fitted maximal effect)
# Chain of Cytochrome P450 2D6 (Homo sapiens) (P10635 whole entry, looked up): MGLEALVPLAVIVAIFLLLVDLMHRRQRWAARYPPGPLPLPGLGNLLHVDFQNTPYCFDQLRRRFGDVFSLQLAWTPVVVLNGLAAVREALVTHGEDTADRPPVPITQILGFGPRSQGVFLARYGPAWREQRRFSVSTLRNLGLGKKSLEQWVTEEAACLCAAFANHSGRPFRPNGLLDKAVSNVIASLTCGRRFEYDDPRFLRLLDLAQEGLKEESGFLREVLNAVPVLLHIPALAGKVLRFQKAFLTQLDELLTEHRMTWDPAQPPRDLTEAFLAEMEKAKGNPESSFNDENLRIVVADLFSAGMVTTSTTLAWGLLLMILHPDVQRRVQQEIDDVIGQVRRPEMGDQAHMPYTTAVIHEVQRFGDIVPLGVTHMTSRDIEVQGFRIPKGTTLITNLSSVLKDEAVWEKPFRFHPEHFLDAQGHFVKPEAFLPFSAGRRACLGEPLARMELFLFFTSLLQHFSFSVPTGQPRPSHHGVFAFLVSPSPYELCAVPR
# In short: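 P450-Glo luminescent screen: recombinant CYP2D6 enzyme–proluciferin substrate mix preincubated with compound 10 min at room temperature, then NADPH regeneration added for 1 h at room temperature. Detection reagent added for 20 min; luciferin light read as relative luminescence units.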
# [3] = Primary qHTS for small molecule stabilizers of the endoplasmic reticulum resident proteome: Secreted ER Calcium Modulated Protein (SERCaMP) assay (AID 1508630)
# In short: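 GLuc-SERCaMP-expressing SH-SY5Y cells, pretreated 16 h with compound, are challenged with thapsigargin to empty ER calcium stores; after 4 h, coelenterazine is added directly to the medium and luminescence is imaged.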
# [4] = biological target: Cytochrome P450 3A4 (Homo sapiens) (UniProt P08684); test: Cytochrome P450 family 3 subfamily A member 4 (CYP3A4) small molecule antagonists: luciferase qHTS assay (AID 1645841; active means well fitted curve in the direction sought with a large enough effect in the repeat runs; an effect the other way counts as inactive or inconclusive; further: potency means the concentration at half of the fitted maximal effect; nearly all actives have a fitted effect of over 45% in size)
# Chain of Cytochrome P450 3A4 (Homo sapiens) (P08684 whole entry, looked up): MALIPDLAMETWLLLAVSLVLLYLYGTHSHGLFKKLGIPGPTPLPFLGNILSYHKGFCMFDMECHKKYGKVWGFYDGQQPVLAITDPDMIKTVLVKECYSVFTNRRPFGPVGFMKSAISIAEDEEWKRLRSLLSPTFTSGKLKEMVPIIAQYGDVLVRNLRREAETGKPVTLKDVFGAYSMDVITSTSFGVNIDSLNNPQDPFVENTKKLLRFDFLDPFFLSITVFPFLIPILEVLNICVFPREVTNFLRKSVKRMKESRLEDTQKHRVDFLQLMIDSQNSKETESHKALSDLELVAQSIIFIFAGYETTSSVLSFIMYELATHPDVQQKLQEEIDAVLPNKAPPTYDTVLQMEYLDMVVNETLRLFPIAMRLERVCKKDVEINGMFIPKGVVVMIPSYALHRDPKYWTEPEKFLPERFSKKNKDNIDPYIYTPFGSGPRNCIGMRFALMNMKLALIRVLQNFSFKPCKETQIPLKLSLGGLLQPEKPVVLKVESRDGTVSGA
# In short: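 P450-Glo CYP3A4 enzyme with proluciferin substrate was preincubated with DMSO-dissolved compounds for 10 min at room temperature. NADPH regeneration solution started a 1 h reaction. Detection reagent stopped it, and luminescence was read after 20 min.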
compound,measurement,setting,value
CCCC(CCC)C(=O)NCc1ccc2c(cnn2-c2ccccc2OC)c1,Potency,[1],inactive
same,Potency,[2],13.5 µM (active)
O=C(N[C@@H]1CCCc2c1cnn2-c1ccc(F)cc1F)c1ccccn1,Potency,[1],inactive
same,Potency,[2],inactive
Clc1ccc(Cn2c(Cc3ccccc3)nc3ccccc32)cc1,Potency,[1],inactive
same,Potency,[2],10.7 µM (active)
CCOc1ccc(S(=O)(=O)N2CCCCCC2)c2ccccc12,Potency,[1],inactive
same,Potency,[2],inactive
O=C(NS(=O)(=O)c1ccc(Br)s1)c1ccc(Cl)cc1Cl,Potency,[1],inactive
same,Potency,[2],inactive
Cc1cc(C)nc(SCC(=O)Nc2ncc(Cc3cccc4ccccc34)s2)n1,Potency,[1],inactive
same,Potency,[2],inactive
COc1ccc(-c2cnc3c(-c4cccc5ncccc45)cnn3c2)cc1,Potency,[1],inactive
same,Potency,[2],inactive
Nc1ncnc2c1c(-c1ccc(Cl)cc1)nn2-c1cccc(-c2cnnn2Cc2cccc(-c3ccccc3)c2)c1,Potency,[1],inactive
same,Potency,[2],inactive
COc1ccccc1OCCNCC(O)CCOc1cccc2[nH]c3ccccc3c12 (stereo unspecified),Potency,[1],inactive
same,Potency,[2],0.301 µM (active)
CC(C)(C)c1ccc(-c2nc3c(N4CCN(Cc5ccc6nccnc6c5)CC4)cccc3[nH]2)cc1,Potency,[1],inactive
same,Potency,[2],inactive
COc1ccc(Sc2ccc(NC(=O)c3ccccc3Cl)cc2C#N)cc1,Potency,[1],inactive
same,Potency,[2],inactive
Cc1noc(C)c1-c1cc(O)cc(C(O)c2ccccc2)c1 (stereo unspecified),Potency,[1],inactive
same,Potency,[2],16.9 µM (active)
N#Cc1cc(CN2CCC(Nc3ncnc4sc(Cl)cc34)CC2)ccc1F,Potency,[1],inactive
same,Potency,[2],1.51 µM (active)
Cc1cnn(-c2ccccc2)c1NC(=O)COCc1ccccc1,Potency,[1],inactive
same,Potency,[2],inactive
CCCCC1CCC(c2nc(-c3ccncc3)no2)CC1 (stereo unspecified),Potency,[1],inactive
same,Potency,[2],0.536 µM (active)
CC(F)(F)CN1CCOc2c(nn(-c3ccccc3Cl)c2-c2ccc(Cl)cc2)C1=O,Potency,[1],inactive
same,Potency,[2],13.5 µM (active)
Oc1cccc(C2NC(=S)Nc3cccc(F)c32)c1 (stereo unspecified),Potency,[1],inactive
same,Potency,[2],7.56 µM (active)
CC(C)c1noc(C2CCN(c3ncnc(Nc4ccc(S(C)(=O)=O)cc4F)c3[N+](=O)[O-])CC2)n1,Potency,[1],inactive
same,Potency,[2],inactive
Cc1cc(C(=O)Cn2cc(C#N)ccc2=O)c(C)n1Cc1ccccc1,Potency,[1],inactive
same,Potency,[2],inactive
CNCc1cc(-c2ccccc2F)n(S(=O)(=O)c2cccnc2)c1,Potency,[1],inactive
same,Potency,[2],19 µM (active)
CCOC(=O)N1c2ccc(C(F)(F)F)cc2C(N(Cc2cc(C(F)(F)F)cc(C(F)(F)F)c2)C(=O)OC)CC1CC (stereo unspecified),Potency,[1],inactive
same,Potency,[2],inactive
COc1cc(-c2nc(N[C@H](CO)Cc3ccccc3)ccc2C(=O)NCCOc2ccccc2)cc(OC)c1OC,Potency,[1],inactive
same,Potency,[2],12 µM (active)
COc1cc(/C=N\NC(=O)c2ccc3c(c2)OCO3)ccc1OCc1ccccc1,Potency,[1],inactive
same,Potency,[2],2.39 µM (active)
O=C(Nc1ccccc1Cl)c1cnc2ccc(C3CCNCC3)cn12,Potency,[1],inactive
same,Potency,[2],inactive
CN(C)CCCn1cc(C2=C(c3c[nH]c4ccccc34)C(=O)NC2=O)c2ccccc21,outcome,[3],inactive
NC(=O)C[C@@H](N)C(=O)O,outcome,[3],inactive
C=CC(=O)N1CCC(Oc2cc3c(Nc4ccc(Cl)c(Cl)c4F)ncnc3cc2OC)CC1,Potency,[4],0.239 µM (active)
